In PubChem BioAssay AID624296 (National Center for Advancing Translational Sciences (NCATS), 2012):
The whole screen tested about 350,000 compounds, of which about 9,900 (2.8%) were called active. Not shown: some 15% with an inconclusive outcome. Only a selection was taken, and actives are over-represented in it overall. A number with no mark means an inactive call. Calls follow the shape of the dose curve; as a rule, active = well fitted activation curve with a large enough effect; inconclusive = small, poorly fitted or top-dose-only effect; inactive = no such curve, though single readings can be large or run the other way.

Assay: A quantitative high throughput screen for small molecules that induce DNA re-replication in MCF 10a normal breast cells. Also: nearly all actives have a fitted effect of over 50% in size. As to activity, positive = re-replication: % of control where 0% means no effect.
Details: MCF 10A DNA re-replication, Hoechst nuclear intensity, 48 h; series mostly up to 46.1 µM; activity, positive = re-replication: at the top concentration
Potency is read from the fitted curve at half-maximal effect.

Row | Compound | activity, positive = re-replication [%] | Potency
1 | CCOC(=O)c1cnc(-n2nc(C)cc2C)nc1Nc1cccc(C(C)=O)c1 | 0.919 | –
2 | O=C(c1ccc2c(c1)C(=O)N(Cc1ccncc1)C2=O)N1CCN(S(=O)(=O)c2ccc(OC(F)(F)F)cc2)CC1 | -6.6 | –
3 | CC1CC(=O)Nc2ccccc2N1C(=O)COc1ccc2cc(Br)ccc2c1 (stereo unspecified) | 29.2 | –
4 | CC(NC(=O)c1ccc(S(=O)(=O)Nc2ccccc2)cc1)c1ccc(S(N)(=O)=O)cc1 (stereo unspecified) | 3.04 | –
5 | COc1ccc(CN2CN(C(C)C)CSC2=S)cc1 | – | 5.17 µM (active)
6 | CCn1nc(C(=O)Nc2ccc(N3CCOCC3)cc2)c2ccccc2c1=O | 3.71 | –
7 | O=C(CNC(=O)c1ccccc1Br)NNC(=O)c1cccs1 | -1.43 | –
8 | CCS(=O)(=O)c1cc([N+](=O)[O-])c(Sc2ccccc2N)s1 | -2.15 | –
9 | Cc1c(C(=O)N/N=C/c2ccccc2)[nH]c2c([N+](=O)[O-])cccc12 | – | 4.11 µM (active)
10 | CCCNC(=S)N1CCCC(c2nc3ccccc3[nH]2)C1 (stereo unspecified) | -49.5 | –
11 | COC(=O)c1cc2c(N)c(C(=O)c3ccc(Cl)cc3)sc2nc1C(OC)OC | – | 20.6 µM (active)
12 | O=C1C[C@@H]2c3c(cccc3CN1Cc1ccccc1)C[C@@H](O)[C@H]2O | -8.32 | –
13 | Cn1c(=O)c2c(nc(Br)n2CCSc2nc3ccccc3o2)n(C)c1=O | 0.906 | –
14 | CSCCC(NS(=O)(=O)c1ccc(C)cc1)C(=O)N(C)CC(=O)Nc1ccccc1Br (stereo unspecified) | 4.3 | –
15 | CC(=O)Nc1ccc(S(=O)(=O)NCC(=O)OCC(=O)c2ccc[nH]2)cc1 | -5.01 | –
16 | COc1ccc(-c2cc(-c3ccc(N)cc3)nc(N)c2C#N)cc1OC | – | 23.1 µM (active)
17 | COC(=O)Cc1cc(=O)oc2c(C)c(O)ccc12 | -7.36 | –
18 | O=C(NCc1cc(C(F)(F)F)cc(C(F)(F)F)c1)C1CC(c2cccc(F)c2)=NO1 (stereo unspecified) | -1.76 | –
19 | Cc1ccccc1C(=O)Nc1ccccc1NC(=O)c1ccccc1C | 6.72 | –
20 | O=C(COC(=O)c1ccc(O)cc1O)c1ccc2c(c1)OCCO2 | -0.272 | –
21 | CC(=O)c1ccc(OCCN2CCOCC2)cc1 | 1.39 | –
22 | CN(C)S(=O)(=O)c1ccc(C(=O)NCC2(N3CCOCC3)CCCCC2)cc1 | 19.4 | –
23 | COc1ccccc1C(=O)NCC(=O)NCCSc1ccc(Br)cc1 | -0.726 | –
24 | COc1ccc(S(=O)(=O)Nc2cccc3c2O[C@H](CN(C)S(=O)(=O)c2ccc(OC)cc2)[C@@H](C)CN([C@H](C)CO)C3=O)cc1 | -0.847 | –
25 | C=CC[C@@H](CC(=O)NCCO)C(=O)N[C@H](C)COC(=O)[C@@H](CC=C)CC(=O)OC(C)(C)C | -32.4 | –
26 | C[C@H]1COC(=O)[C@H](CC(=O)OC(C)(C)C)C/C=C\C[C@@H](CC(=O)N[C@H](CO)Cc2ccccc2)C(=O)N1 | -2.57 | –

Row | Compound | activity, positive = re-replication [%] | Potency
27 | Cc1ccc(Cc2nc(-c3cccc(C)c3)no2)cc1 | 5.26 | –
28 | COc1ccc(NS(=O)(=O)c2ccc(N3CCOCC3)c(NC(=O)/C=C/C(=O)O)c2)cc1 | -2.55 | –
29 | Cn1nc(-c2ccccc2)c(CSc2cccc(Cl)c2)c1Cl | – | 5.17 µM (active)
30 | CC(=O)Nc1ccc(S(=O)(=O)NC(C)C(=O)OCCOc2ccc(F)cc2)cc1 (stereo unspecified) | -3.06 | –
31 | O=C(Nc1ccc(Br)cn1)c1ccc([N+](=O)[O-])cc1Cl | -1.49 | –
32 | CC(=O)Nc1ccc(NC(=O)c2sc3nc4c(c(-c5ccc(C)cc5)c3c2N)CCC4)cc1 | – | 5.8 µM (active)
33 | CCOC(=O)C1=C(CN2CCc3ccccc32)NC(=O)NC1c1cccc([N+](=O)[O-])c1 (stereo unspecified) | -3.56 | –
34 | Cc1cc(C)c(C=NNc2nc3c([nH]2)c(=O)n(C)c(=O)n3C)c(C)c1 | -1.32 | –
35 | Cc1oc2c(F)c(F)c(F)c(F)c2c1S(=O)(=O)Nc1cccc(C(F)(F)F)c1 | – | 16.4 µM (active)
36 | CCCCNc1nc2c(c(=O)n(C)c(=O)n2C)n1Cc1cccc(OC)c1 | 22.9 | –
37 | CCOC(=O)N1CCN(C(=O)CSc2nc(C)nc3c2c(=O)n(C)c(=O)n3C)CC1 | – | 0.651 µM (active)
38 | CCOC(=O)N/N=C/c1cn(Cc2ccccc2Cl)c2ccccc12 | 3.11 | –
39 | COc1ccc(NC(=O)/C(C#N)=C\c2cc(OC)c(OCc3ccc(C(=O)O)cc3)cc2Br)cc1 | – | 16.4 µM (active)
40 | CCCC1=Nc2cc(C(=O)NCc3ccco3)ccc2Sc2ccccc21 | – | 8.2 µM (active)
41 | Cc1ccn2c(=O)c(NC(=O)c3cccc4ccccc34)c(C)nc2c1 | 3.52 | –
42 | O=C(Nc1ccccc1)/C(=C/c1ccc([N+](=O)[O-])cc1)NC(=O)c1ccccc1 | -1.1 | –
43 | O=C(N[C@@H](Cc1c[nH]c2ccccc12)C(=O)O)OCC1c2ccccc2-c2ccccc21 | 10.8 | –
44 | CCN(CC)S(=O)(=O)c1ccc(CNC(=O)CN2C(=O)NC3(CCc4ccccc43)C2=O)cc1 (stereo unspecified) | 5.09 | –
45 | COc1ccc(CC(=O)Nc2nc(-c3ccc(F)c(F)c3)cs2)cc1OC | 3.89 | –
46 | Cc1ccc2c(c1)C1C[N+](C)(CC(=O)c3ccccc3)CCC1N2C(=O)c1ccccc1Cl (stereo unspecified) | 1.42 | –
47 | CC1CN(Cc2ccco2)C(=S)N(c2ccccc2)C1=O (stereo unspecified) | 22.6 | –
48 | COc1cccc(CC(=O)Nc2nc(-c3ccc(OC)c(OC)c3)cs2)c1 | 14.9 | –
49 | COc1ccc2c(c1OC)C(=O)OC2Nc1nc(-c2ccccc2)cs1 (stereo unspecified) | – | 4.61 µM (active)
50 | Cc1cccc(NC(=O)c2cc([N+](=O)[O-])ccc2N2CCN(C)CC2)c1 | 7.05 | –
51 | COC(=O)c1cc(C)sc1NC(=O)CC1Nc2ccccc2NC1=O (stereo unspecified) | 26.2 | –
